The source of these data is PubChem BioAssay (EPA / NIEHS).

Usually AC50 stands for the concentration giving half of the maximal activity seen.

“And” between values parts separate entries of the source, which are not always exact repeats. Equal values may be shown once. Inconclusive results are not listed. The source made the active and inactive calls. The calls were made as follows: active = hit-call score of the fitted dose curve at least 0.9, where 1 is the maximum; inconclusive = response in the unintended direction; inactive = score below 0.9.

For this test, the target named is human Peripheral-type Benzodiazepine Receptor (PBR), TSPO (gene 706) (UniProt P30536). As to the kind of experiment: NVS_MP_hPBR: NovaScreen (NVS) Membrane Protein Assay for human Peripheral-type Benzodiazepine Receptor (PBR) (AID 2283331). The protocol: NVS_MP_hPBR is a biochemical, single-readout assay that uses extracted gene-proteins from Human colonic cell membranes in a tissue-based cell-free assay. Measurements were taken 1 hour after chemical dosing in a 48-well plate.NVS_MP_hPBR is one of one assay component(s) measured or calculated from the NVS_MP_hPBR assay. It is designed to make measurements of radioligand binding, a form of binding reporter, as detected with scintillation counting signals by Filter-based radiodetection technology.Data from the assay component NVS_MP_hPBR was analyzed into 1 assay endpoint. This assay endpoint, NVS_MP_hPBR, was analyzed in the positive analysis fitting direction relative to DMSO as the negative control and baseline of activity. Using a type of binding reporter, loss-of-signal activity can be used to understand changes in the binding as they relate to the gene TSPO. Furthermore, this assay endpoint can be referred to as a primary readout, because the performed assay has only produced 1 assay endpoint. To generalize the intended target to other relatable targets, this assay endpoint is annotated to the transporter intended target family, where the subfamily is cholesterol transporter.
Sequence of human Peripheral-type Benzodiazepine Receptor (PBR), TSPO (gene 706) (P30536 whole entry, looked up): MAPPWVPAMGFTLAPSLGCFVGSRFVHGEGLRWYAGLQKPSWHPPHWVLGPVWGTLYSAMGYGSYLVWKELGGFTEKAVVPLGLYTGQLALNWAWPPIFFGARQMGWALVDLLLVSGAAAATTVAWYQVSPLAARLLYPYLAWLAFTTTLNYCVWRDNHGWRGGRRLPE
Binding assays used specific radioligands (tritiated, iodinated) with non-radioactive competitive displacement ligands in agonist or antagonist protocols (as indicated) and various reference compounds and inhibitors to titrate specific binding to receptors and transporters. Most enzyme assays (CYPs, kinases, phosphatases, proteases, HDACs) used recombinant protein and specific substrates (fluorescence mostly, some colorimetric and radioactive) and inhibitors, followed by a biochemical separation of substrate and product. All assays for the biochemical HTS were initially run in duplicate at a single concentration (10 uM for CYP450 assays and 25 uM for all others). […] Each assay was run with positive and negative controls, and concurrent controls on every plate. The follow-up (secondary) screen tested active chemical-pairs in concentration series, as well as a few additional assays not tested in the primary screen, some selected negative inactives, and several cases re-run in the concentration series for confirmatory purposes.
`C/C=C\C/C=C/CCCCCCCCOC(C)=O`: the AC50 is 16.3 µM (active).
For `CN(C)c1ccc(C(=N)c2ccc(N(C)C)cc2)cc1`, the AC50 is 2.62 µM (active).
On to `CC/C=C\C/C=C\C/C=C\CCCCCCCC(=O)O`, for which the AC50 is 11.6 µM (active).
As for `CCCCCCCC[N+](C)(CCCCCCCC)CCCCCCCC`, the AC50 was 3.77 µM (active).
As for `O=S(=O)(O)c1ccccc1C=Cc1ccc(-c2ccc(C=Cc3ccccc3S(=O)(=O)O)cc2)cc1`, the figure is 0.6 µM (active); as for `O=C(Nc1ccccc1SSc1ccccc1NC(=O)c1ccccc1)c1ccccc1`, 6.22 µM (active).
Regarding `O=c1cc(-c2ccccc2)oc2ccccc12`, the AC50 was 12.6 µM (active).
Regarding `Cc1ccc(N/N=c2\c(=O)cc/c(=N/Nc3ccc(S(=O)(=O)O)cc3)c2=O)c(C)c1`, the AC50 was 7.15 µM (active).
Take `CCCCC/C=C\C/C=C\CCCCCCCC(=O)OC`: the AC50 is 8.31 µM (active) and 6.11 µM (active).
Then `C1=Cc2ccccc2C1`, with 15.2 µM (active); and `CCCCCCCCCCCCCCCC[N+](C)(C)CC`, with 35.8 µM (active).
Then `CCCCCCCCCCCCCOP(=O)(O)O`, with 18.4 µM (active).
Regarding `CCOc1nc(F)cc2nc(S(=O)(=O)Nc3c(Cl)cccc3C(=O)OC)nn12`, the AC50 is 1.63 µM (active).
